# Laboratory results published in the supplement of paper PMC11219838.
# Unmarked numbers belong to inactive results.
# Tested on: Meloidogyne hapla J2
# Experiment: proportion of mobile M. hapla J2 relative to DMSO control (fraction of DMSO control); higher = more viable, less nematicidal, active = 0.7 or less
# Conditions: 60 µM; 5 days; temperature: 20 °C
# Summary of the method: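 About 25 M. hapla J2 were added per 96-well well in distilled water, and compound was pinned to 60 µM final (0.6% v/v DMSO). Sealed plates were shaken at 200 rpm for 5 days at 20 °C, then 2 µL 1 M NaOH was added before microscopic mobility scoring. Mobility was divided by the mean of eight DMSO wells on the same plate, and two biological replicates were averaged.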
row,SMILES,proportion of mobile M. hapla J2
1,CC(=O)Nc1ccc(-c2nnc(SCc3ccccc3)o2)cc1,0.954
2,COc1ccc(-c2nnc(SCc3ccc(C#N)cc3)o2)cc1,0.942
3,COc1ccc(-c2noc(-c3ccc(C)c(C)c3)n2)cc1,0.807
4,O=C(CSc1nnc(-c2ccco2)o1)Nc1cccc(Cl)c1Cl,0.866
5,c1ccc(CSc2nnc(-c3ccccc3)o2)cc1,1.04
6,O=C(Nc1ccccc1-c1nc(-c2cccnc2)no1)c1cccc(Cl)c1,0.837
7,Cc1ccc(-c2noc(COc3ccc(Cl)cc3C)n2)cc1,0.996
8,CCOc1cc(-c2nc(-c3ccc(C)nc3OCC)no2)cc(OCC)c1OCC,0.908
9,O=C(CSc1nnc(-c2ccc(Cl)cc2)o1)NC1CC2CCC1C2 (stereo not drawn),0.693 (active)
10,Cc1ccc(C(=O)CSc2nnc(-c3ccco3)o2)o1,0.906
11,Cc1ccc(SCc2nc(-c3ccc(C)cc3)no2)cc1,0.854
12,Cn1cc(C(=O)CSc2nnc(-c3ccccc3)o2)c2ccccc21,1.01
13,O=C(CSc1nnc(-c2ccccc2Cl)o1)Nc1ccc(F)cc1,0.896
14,Cc1cc(C)c(C)c(OCc2nc(-c3cccnc3)no2)c1,0.58 (active)
15,O=C(CSc1nnc(-c2ccncc2)o1)Nc1cc(Cl)cc(Cl)c1,0.948
16,Brc1cccc(-c2nc(-c3ccccc3)no2)c1,1.02
17,CCN(Cc1ccccc1)C(=O)c1ccccc1-c1nc(-c2cccc(C)c2)no1,0.579 (active)
18,CC(C)c1ccc(OCc2nc(-c3ccncc3)no2)c(Br)c1,0.82
